Measured values from PubChem BioAssay (EPA / NIEHS).
Active and inactive are the calls of the source. How the source made its calls: active means hit-call score of the fitted dose curve at least 0.9, where 1 is the maximum; inactive means score below 0.9.

Key:
[1] = read-out: Transforming growth factor beta 1 (TGFb1), TGFB1 (gene 7040); assay: BSK_KF3CT_TGFb1: BioMAP Diversity Plus: KF3CT Assay for Transforming growth factor beta 1 (TGFb1) Biomarker Activity (AID 2283072); settings: primary human keratinocytes with fibroblasts; actives raise or lower the signal
Method in brief: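 Primary human skin cells (keratinocytes, foreskin fibroblasts) were co-cultured, exposed to test chemical and sampled at 24 h. TGF-b1 levels were measured by ELISA and fitted bidirectionally relative to DMSO.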

[2] = read-out: C-C motif chemokine 2 (Homo sapiens) (UniProt P13500); assay: BSK_KF3CT_MCP1: BioMAP Diversity Plus: KF3CT Assay for Monocyte Chemoattractant Protein 1 (MCP1/CCL2) Biomarker Activity (AID 2283073); settings: primary human keratinocytes with fibroblasts; actives raise or lower the signal
Method in brief: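 Human keratinocyte–foreskin fibroblast co-culture; MCP-1 measured by ELISA 24 h after dosing. Bidirectional fit vs DMSO; cytotoxicity tracked by SRB total protein in parallel cultures.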

[3] = read-out: Matrix Metallopeptidase 9 (MMP9), MMP9 (gene 4318); assay: BSK_KF3CT_MMP9: BioMAP Diversity Plus: KF3CT Assay for Matrix Metallopeptidase 9 (MMP9) Biomarker Activity (AID 2283074); settings: primary human keratinocytes with fibroblasts; actives raise or lower the signal
Method in brief: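 Human keratinocyte/foreskin fibroblast co-culture; compound added; 24 h; MMP-9 by ELISA; bidirectional fit vs DMSO baseline.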

[4] = read-out: urokinase plasminogen activator (uPA), PLAU (gene 5328); assay: BSK_KF3CT_uPA: BioMAP Diversity Plus: KF3CT Assay for urokinase plasminogen activator (uPA) Biomarker Activity (AID 2283075); settings: primary human keratinocytes with fibroblasts; actives raise or lower the signal
Method in brief: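 ELISA readout of uPA, analyzed for signal gain or loss relative to DMSO, from a human primary keratinocyte–foreskin fibroblast co-culture measured 24 h after chemical treatment.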

CD40, CD40 (gene 958) [5] = assay: BSK_LPS_CD40: BioMAP Diversity Plus: LPS Assay for CD40 Biomarker Activity (AID 2283076); settings: primary human HUVEC with PBMC; actives raise or lower the signal
Method in brief: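 HUVEC plus PBMC co-culture stimulated with LPS; CD40 quantified by ELISA 24 h after compound dosing. Fitting was bidirectional relative to DMSO. SRB staining of parallel cultures flagged overt cytotoxicity.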

[6] = read-out: E-selectin (Homo sapiens) (UniProt P16581); assay: BSK_LPS_Eselectin: BioMAP Diversity Plus: LPS Assay for Eselectin Biomarker Activity (AID 2283077); settings: primary human HUVEC with PBMC; actives raise or lower the signal
Method in brief: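 Human umbilical vein endothelial cells co-cultured with PBMC under LPS stimulation; cell-surface E-selectin measured by ELISA 24 h after dosing. Change in either direction versus DMSO, with SRB total-protein staining in parallel cultures for cytotoxicity.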

[7] = read-out: Interleukin-8 (IL8), CXCL8 (gene 3576); assay: BSK_LPS_IL8: BioMAP Diversity Plus: LPS Assay for Interleukin-8 (IL8) Biomarker Activity (AID 2283078); settings: primary human HUVEC with PBMC; actives raise or lower the signal
Method in brief: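 Human umbilical vein endothelial cells co-cultured with PBMC, LPS-stimulated, exposed to compound for 24 h. IL-8 quantified by ELISA; fitted in both directions against DMSO, with SRB total-protein staining of parallel cultures for cytotoxicity.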

[8] = BSK_LPS_SRB: Viability Assessment in the BioMAP Diversity Plus: LPS Assay (AID 2283079); settings: primary human HUVEC with PBMC;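 further: total protein by sulforhodamine B absorbance as a cytotoxicity measure; measured one day after compound addition; fitted in both directions against DMSO so loss or gain of signal counts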
Method in brief: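 Co-culture of human umbilical vein endothelial cells and PBMC, read 24 h after dosing. Total protein by 0.1% SRB staining after 10% TCA fixation, absorbance at 560 nm; bidirectional fit against DMSO.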

[9] = read-out: Interleukin-1 alpha (IL1a), IL1A (gene 3552); assay: BSK_LPS_IL1a: BioMAP Diversity Plus: LPS Assay for Interleukin-1 alpha (IL1a) Biomarker Activity (AID 2283080); settings: primary human HUVEC with PBMC; actives raise or lower the signal
Method in brief: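 Human umbilical vein endothelial cells co-cultured with PBMC and stimulated with LPS; IL-1a measured by ELISA 24 h after dosing. Bidirectional fitting against DMSO; cytotoxicity checked by SRB staining in parallel cultures.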

[10] = read-out: Monocyte Chemoattractant Protein-1 (MCP1), CCL2 (gene 6347); assay: BSK_LPS_MCP1: BioMAP Diversity Plus: LPS Assay for Monocyte Chemoattractant Protein-1 (MCP1) Biomarker Activity (AID 2283081); settings: primary human HUVEC with PBMC; actives raise or lower the signal
Method in brief: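 Human umbilical vein endothelial cells co-cultured with PBMC, LPS-stimulated; secreted MCP-1 measured by ELISA 24 h after compound addition. Bidirectional curve fitting against DMSO baseline; SRB total-protein staining in parallel cultures for cytotoxicity.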

[11] = BSK_LPS_PGE2: BioMAP Diversity Plus: LPS Assay for Prostaglandin E2 (PGE2) Biomarker Activity (AID 2283082); settings: primary human HUVEC with PBMC; actives raise or lower the signal
Method in brief: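 LPS-activated HUVEC/PBMC co-culture; cmpd dosed, 24 h; PGE2 by ELISA; bidirectional fit vs DMSO; SRB (0.1%, TCA-fixed, 560 nm) in parallel plates for overt cytotox.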

[12] = read-out: Macrophage colony-stimulating factor (MCSF), CSF1 (gene 1435); assay: BSK_LPS_MCSF: BioMAP Diversity Plus: LPS Assay for Macrophage colony-stimulating factor (MCSF) Biomarker Activity (AID 2283083); settings: primary human HUVEC with PBMC; actives raise or lower the signal
Method in brief: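 HUVEC–PBMC co-culture, M-CSF measured by ELISA 24 h after chemical dosing. Fitted in both directions relative to DMSO as negative control; overt cytotoxicity assessed by SRB total-protein staining in parallel cultures.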

[13] = read-out: Tissue Factor, F3 (gene 2152); assay: BSK_LPS_TissueFactor: BioMAP Diversity Plus: LPS Assay for Tissue Factor Biomarker Activity (AID 2283084); settings: primary human HUVEC with PBMC; actives raise or lower the signal
Method in brief: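 Human umbilical vein endothelial cells co-cultured with PBMC were dosed with compound. Cell-surface CD142 was measured by ELISA 24 h later. Activity was fitted bidirectionally against DMSO, with SRB total-protein staining in parallel cultures for cytotoxicity.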

[14] = read-out: Tumor necrosis factor (Homo sapiens) (UniProt P01375); assay: BSK_LPS_TNFa: BioMAP Diversity Plus: LPS Assay for Tumour Necrosis Factor alpha (TNFa) Biomarker Activity (AID 2283085); settings: primary human HUVEC with PBMC; actives raise or lower the signal
Method in brief: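 Read-out is ELISA of TNFa in primary human endothelial cell–PBMC co-cultures at 24 h after compound. Activity in either direction was fitted against DMSO.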

[15] = read-out: Vascular cell adhesion molecule 1 (VCAM1), VCAM1 (gene 7412); assay: BSK_LPS_VCAM1: BioMAP Diversity Plus: LPS Assay for Vascular cell adhesion molecule 1 (VCAM1) Biomarker Activity (AID 2283086); settings: primary human HUVEC with PBMC; actives raise or lower the signal
Method in brief: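 HUVEC + PBMC co-culture, LPS system; compound 24 h; VCAM-1 by ELISA; bidirectional fit vs DMSO control; parallel SRB (0.1%, TCA-fixed, 560 nm) for cytotoxicity.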

CD38, CD38 (gene 952) = assay: BSK_SAg_CD38: BioMAP Diversity Plus: SAg Assay for CD38 Biomarker Activity (AID 2283087); settings: primary human HUVEC with PBMC; actives raise or lower the signal
Method in brief: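 Human HUVEC plus PBMC co-culture stimulated with superantigen; CD38 measured by ELISA 24 h after chemical dosing. Fluorescence read-out, bidirectional fit against DMSO; cytotoxicity tracked in parallel by SRB and Alamar Blue.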

CD40, CD40 (gene 958) [16] = assay: BSK_SAg_CD40: BioMAP Diversity Plus: SAg Assay for CD40 Biomarker Activity (AID 2283088); settings: primary human HUVEC with PBMC; actives raise or lower the signal
Method in brief: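 HUVEC plus PBMC co-culture, superantigen-activated, with CD40 read by ELISA 24 h after dosing. Curves fitted in both directions against DMSO. Overt cytotoxicity checked by parallel SRB total-protein staining.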

CD69, CD69 (gene 969) = assay: BSK_SAg_CD69: BioMAP Diversity Plus: SAg Assay for CD69 Biomarker Activity (AID 2283089); settings: primary human HUVEC with PBMC; actives raise or lower the signal;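 on AC50: cell surface CD69 protein quantified by ELISA with fluorescence detection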
Method in brief: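 HUVEC co-cultured with PBMC were dosed with chemical, and CD69 was measured by ELISA with fluorescence read-out 24 h later. Bidirectional curve fitting used DMSO as negative control and activity baseline.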

[17] = read-out: Monocyte Chemoattractant Protein-1 (MCP1), CCL2 (gene 6347); assay: BSK_SAg_MCP1: BioMAP Diversity Plus: SAg Assay for Monocyte Chemoattractant Protein-1 (MCP1) Biomarker Activity (AID 2283090); settings: primary human HUVEC with PBMC; actives raise or lower the signal
Method in brief: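 MCP-1 levels in the endothelial–PBMC SAg co-culture were quantified by ELISA at 24 h post-dosing; both increases and decreases versus DMSO scored. Cytotoxicity monitored by SRB total protein in parallel cultures.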

[18] = read-out: E-selectin (Homo sapiens) (UniProt P16581); assay: BSK_SAg_Eselectin: BioMAP Diversity Plus: SAg Assay for Eselectin Biomarker Activity (AID 2283091); settings: primary human HUVEC with PBMC; actives raise or lower the signal
Method in brief: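 Human umbilical vein endothelial cells co-cultured with peripheral blood mononuclear cells, SAg system. E-selectin is measured by ELISA 24 h after dosing and fitted bidirectionally against DMSO. Cytotoxicity is checked by SRB staining of parallel cultures.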

Measured: AC50

Sequence of E-selectin (Homo sapiens) (P16581 whole entry, looked up): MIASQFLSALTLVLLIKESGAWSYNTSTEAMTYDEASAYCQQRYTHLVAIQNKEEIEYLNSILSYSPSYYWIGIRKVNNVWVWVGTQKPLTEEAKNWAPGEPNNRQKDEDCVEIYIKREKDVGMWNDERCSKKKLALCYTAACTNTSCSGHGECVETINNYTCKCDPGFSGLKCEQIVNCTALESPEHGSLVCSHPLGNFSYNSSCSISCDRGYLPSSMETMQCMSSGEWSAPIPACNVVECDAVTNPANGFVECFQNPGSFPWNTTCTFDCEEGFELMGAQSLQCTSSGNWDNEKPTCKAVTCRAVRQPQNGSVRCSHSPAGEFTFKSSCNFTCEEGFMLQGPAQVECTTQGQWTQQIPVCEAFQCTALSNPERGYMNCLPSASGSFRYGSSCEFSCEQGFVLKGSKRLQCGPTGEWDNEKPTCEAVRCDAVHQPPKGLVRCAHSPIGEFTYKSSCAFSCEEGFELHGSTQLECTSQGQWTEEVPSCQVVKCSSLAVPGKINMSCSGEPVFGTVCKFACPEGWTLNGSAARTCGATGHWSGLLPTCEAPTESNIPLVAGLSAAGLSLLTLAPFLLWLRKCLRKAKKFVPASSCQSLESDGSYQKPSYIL
Sequence of Tumor necrosis factor (Homo sapiens) (P01375 whole entry, looked up): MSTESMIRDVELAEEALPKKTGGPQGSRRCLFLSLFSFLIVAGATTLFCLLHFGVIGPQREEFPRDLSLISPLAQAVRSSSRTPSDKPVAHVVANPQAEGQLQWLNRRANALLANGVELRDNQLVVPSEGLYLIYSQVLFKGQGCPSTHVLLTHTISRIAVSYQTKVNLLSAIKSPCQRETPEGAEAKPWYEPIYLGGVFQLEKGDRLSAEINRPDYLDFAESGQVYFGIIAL

CO[C@@H]1COCC[C@@H]1N[C@@H]1CC[C@@](C(=O)N2CCc3ncc(C(F)(F)F)cc3C2)(C(C)C)C1
inactive: [1] | [2] | [3] | [4] | CD40, CD40 (gene 958) [5] | [6] | [7] | [8] | [9] | [10] | [11] | [12] | [13] | [14] | [15] | CD38, CD38 (gene 952) | CD40, CD40 (gene 958) [16] | CD69, CD69 (gene 969) | [17] | [18]

CC(=O)O[C@]1(C(C)=O)CC[C@H]2[C@@H]3C=C(Cl)C4=CC(=O)[C@@H]5C[C@@H]5[C@]4(C)[C@H]3CC[C@@]21C
active: CD40, CD40 (gene 958) [5] 31.5 µM | [8] 30.9 µM | CD40, CD40 (gene 958) [16] 30.1 µM | CD69, CD69 (gene 969) 30.5 µM
inactive: [1] | [2] | [3] | [4] | [6] | [7] | [9] | [10] | [11] | [12] | [13] | [14] | [15] | CD38, CD38 (gene 952) | [17] | [18]

C=CCc1ccc(OC)c(OC)c1
active: [14] 11 µM
inactive: [1] | [2] | [3] | [4] | CD40, CD40 (gene 958) [5] | [6] | [7] | [8] | [9] | [10] | [11] | [12] | [13] | CD38, CD38 (gene 952) | CD40, CD40 (gene 958) [16] | CD69, CD69 (gene 969) | [17] | [18]

NC(=Nc1ccccc1)Nc1ccccc1
active: [12] 5.45 µM
inactive: [1] | [2] | [3] | [4] | CD40, CD40 (gene 958) [5] | [6] | [7] | [8] | [9] | [10] | [11] | [13] | [14] | CD38, CD38 (gene 952) | CD40, CD40 (gene 958) [16] | CD69, CD69 (gene 969) | [17]
